Source: PubChem (several laboratories)
Rows were chosen to be rich in hits. Some 32% of all compounds tested hit in one or more screens of this group.
CYP2C19 activ: increases human CYP2C19 enzyme activity; recombinant CYP2C19, luciferin-H EGE luminescence; active compounds read high; 0 = fully inhibited enzyme, 1 = untreated enzyme; P33261; activation factor at 5 µM; 96,000 tested, under 10 active;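 active means activation factor of at least 2 at 5 µM in the primary screen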
PostGolgi yeast: growth inhibition of a yeast mutant, post-Golgi transport screen. post-Golgi transport phenotypic cell assay. inhibition, % at 10 µM. 0.9% of 98,000 active. AID 739;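 further: yeast cells grown in 1536-well plates; yeast grown about 18 h at 30C before absorbance read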
CYP2C9 inhib: human CYP2C9 inhibition; 20% of 96,000 active; CYP2C9 Supersomes, luciferin-H conversion, luminescence; P11712; AID 777; inhibition, % at 5 µM;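 active means blocking of liver enzyme CYP2C9 beyond about 50% at 5 µM, limit read from the data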
CYP2C19 inh: human CYP2C19 inhibition; 21% of 96,000 active; CYP2C19 Supersomes, luciferin-H EGE luminescence, 30 min; inhibition, % at 5 µM; AID 778;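 active means CYP2C19 inhibition above a set limit at 5 µM in the primary screen, cut at about 50% in these data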
CYP2C9 act: activators of human CYP2C9 | recombinant CYP2C9, luciferin-H conversion, luminescence; active compounds read high; factor 1 = untreated enzyme, 0 = blocked | 1.4% of 96,000 active | activation factor at 5 µM | P11712;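 active means activation factor of 2 or more for CYP2C9 at a 5 µM dose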
PostGolgi ctrl: yeast control strain growth, post-Golgi counter-screen; efflux-deficient yeast background strain, growth absorbance A615, 16 h; inhibition, % at 10 µM; 5% of 98,000 active
A number is an active result; - = inactive; . = no result shown. Unless noted, no stated cut-off is given here; in the data, active means inhibition above about 30%; inactive means the rest.

SMILES	CYP2C19 activ	PostGolgi yeast	CYP2C9 inhib	CYP2C19 inh	CYP2C9 act	PostGolgi ctrl
O=C(c1cccc(F)c1)N1CCN(C(=O)C2CC2)CC1	-	-	-	-	-	-
Cc1ccc(OC(=O)c2ccc(C)c(C)c2)cn1	-	-	-	-	-	-
Cc1noc(C)c1COC(=O)c1cc2c3ccccc3n(C)c2s1	-	-	81.3	57.1	-	37.3
O=S(=O)(NCc1ccccc1)c1ccc(Cl)cc1	-	-	72.2	79.7	-	-
COc1ccc(-c2csc(NC(=O)c3cccc(S(=O)(=O)N4CCN(C)CC4)c3)n2)cc1	-	-	-	-	-	-
COc1ccccc1C1N(c2ccc(F)cc2)C(=O)C2CCCN21 (centres undefined)	-	-	-	-	-	-
c1ccc(CN2CCN(c3nc4ccccc4n4cnnc34)CC2)cc1	-	-	-	-	-	34.0
COCCn1c(SCC(=O)NCc2ccco2)nnc1-c1c[nH]c2ccccc12	-	-	-	-	-	-
Cc1cccc(Nc2ccccc2C(=O)OCC(=O)N2CCOCC2)c1C	.	-	.	.	.	35
Cc1cnc(NC(=O)C(C)N2C(=O)C3CC=CCC3C2=O)s1 (centres undefined)	-	-	-	-	-	-
O=C1NC2NC(=O)N(C(Cc3ccccc3)C(=O)O)C2N1 (centres undefined)	-	-	-	-	-	-
COc1cc(CNc2ccc(N3CCOCC3)c(C(=O)O)c2)ccc1OCC(N)=O	-	-	-	-	-	-
CC(C)C(=O)Nc1ccc(NC(=O)c2cccs2)cn1	-	-	-	-	-	-
COc1ccc([N+](=O)[O-])cc1NC(=S)NC(NC(=O)Cc1ccc(OC)c(OC)c1)C(Cl)(Cl)Cl (centres undefined)	-	-	58	-	-	-
COC(=O)c1ccc(CN(C(C)=O)c2ccccc2)o1	-	-	-	69	-	-
CCN(CC)c1ccc(NC(=O)/C=C/c2cc(Br)ccc2OC)cc1	-	-	-	-	2.2	-
CCCCOC(=O)Nc1ccc(N2CCCCC2)cc1	-	-	52	70	-	-
COc1ccc(C(=O)N2c3ccc(F)cc3CCC2C)cc1OC (centres undefined)	-	-	-	-	-	38
CC(C)(C)NC(=O)C(c1ccccc1)N(C(=O)c1ccco1)C1CC1 (centres undefined)	-	-	-	-	-	-
CCn1c(SCC(=O)N2CCCc3ccccc32)nc2ccccc2c1=O	-	-	96.8	69.4	-	39.8
Cc1nnc(NC(=O)c2ccc(-c3cccc(C(F)(F)F)c3)o2)s1	-	-	-	-	-	-
Cc1cc(Nc2ccc(Cl)cc2)n(-c2cccc(Cl)c2)n1	-	-	98.0	98.7	-	-
Cc1ccc(Cl)cc1N1CCN(Cc2nnnn2C2CCCCC2)CC1	-	-	58	-	-	58
CCOC(=O)/C=C1\SCC(=O)N1CC(=O)Nc1ccccc1OC(F)F	-	-	-	96	-	-
CN1C(=O)N(C)C2(c3ccccc3)N(C)C(=O)NC12c1ccccc1 (centres undefined)	-	-	-	-	-	-
SMILES	CYP2C19 activ	PostGolgi yeast	CYP2C9 inhib	CYP2C19 inh	CYP2C9 act	PostGolgi ctrl
COc1ccc(CN2CCN(S(=O)(=O)c3ccccc3)CC2)c(OC)c1	-	-	60.2	51.6	-	-
Cc1ccccc1NC(=O)CSCC(=O)Nc1ccccc1C	-	-	-	72.2	-	-
CCOC(=O)N1CCN(C(=O)COc2ccccc2Cl)CC1	.	-	.	.	.	-
CN1c2ccccc2C(O)=C(C(=S)Nc2ccc(F)c(Cl)c2)S1(=O)=O	-	-	96	-	-	-
CCC(C)c1ccc(OCCCCN2CCOCC2)cc1 (centres undefined)	-	70	-	57	-	-
CCc1cccc2c(SC(C)C(=O)NCC3CCCO3)nc(-c3ccccc3)nc12 (centres undefined)	-	-	60.8	-	-	-
C1CCC(n2nnnc2CN2CCN(C3CCCC3)CC2)CC1	-	-	-	-	-	-
O=C(NC(CO)c1ccccc1)c1ccco1 (centres undefined)	-	-	-	-	-	-
O=C(CSc1ccc2c(c1)OCCO2)Nc1ccc2c(c1)OCO2	-	-	92.4	99.6	-	-
CCOC(=O)C1CCCN(C(=O)c2cc(Nc3ccc(OC)cc3OC)nc3ccccc23)C1 (centres undefined)	-	-	98	64	-	-
Cc1ccc(C(=O)NNC(=S)NC(=O)c2ccc(Cl)cc2)cc1	-	-	87.4	-	-	-
